Measured values: PubChem BioAssay AID504332 (National Center for Advancing Translational Sciences (NCATS), 2011)
The campaign covered roughly 350,000 compounds. About 31,000 (8.9%) were called active. A call without a number means that no potency is given here. Inconclusive results (about 15%) are left out. This is one part of a sample in which actives are shown more often than they occur. Unmarked numbers belong to inactive results. Calls follow the shape of the dose curve; as a rule, active = well fitted inhibition curve with a large enough effect; inconclusive = small, poorly fitted or top-dose-only effect; inactive = no such curve, though single readings can be large or run the other way.

target: Histone-lysine N-methyltransferase EHMT2 (Homo sapiens) (UniProt Q96KQ7); test: qHTS Assay for Inhibitors of Histone Lysine Methyltransferase G9a; settings: G9a H3K9 monomethylation, AlphaScreen, 2 h; series mostly up to 59 µM; also: nearly all actives have a fitted effect of over 75% in size
Sequence (Q96KQ7 913-1193 limits assumed): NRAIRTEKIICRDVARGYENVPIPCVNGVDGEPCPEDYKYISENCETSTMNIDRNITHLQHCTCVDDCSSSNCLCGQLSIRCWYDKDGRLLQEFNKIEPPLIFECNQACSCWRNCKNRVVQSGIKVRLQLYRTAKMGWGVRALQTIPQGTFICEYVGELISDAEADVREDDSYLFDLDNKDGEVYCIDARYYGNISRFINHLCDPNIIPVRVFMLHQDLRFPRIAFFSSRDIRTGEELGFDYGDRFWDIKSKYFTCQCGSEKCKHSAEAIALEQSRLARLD
Text: Methylated lysines, on the N-terminal tails of histone proteins serve as epigenetic markers to recruit factors that can then modify local chromatin structure to lead to functional consequences. G9a and other members of the SUV39 family of the SET domain-containing superfamily of histone lysine methyltransferases (HMT) have been identified to specifically methylate Lys9 of histone H3 (H3K9). G9a catalyzes the mono- and di-methylation of H3K9 in mammalian euchromatic regions, where the resulting H3K9me2 is indicative of transcriptional repression. […] The inhibition of G9a will result in transcriptional activation and work synergistically with DNA methyltransferase and histone deacetylase inhibitors, to kill cancer cells. This qHTS assay for identification of G9a inhibitors is a chemiluminescence based AlphaScreen (PerkinElmer). Methylation of biotinylated-histone peptide is measured through specific antibody-based detection, in conjunction with streptavidin-coated donor and anti-IgG antibody-coated acceptor beads. The method is particularly well suited for detection of inhibitors acting by the desired histone peptide competitive mechanism and is applicable to testing other HMTs. Although AlphaScreen has significant advantages with its utility in a variety of epigenetic target assays, the primary screening data provided in this deposition should be used with caution due to the prevalence of screening artifacts. An AlphaScreen counterscreen is highly recommended to be run against any putative actives to eliminate non specific artifacts. Alternatively, one can use other AlphaScreen assays in PubChem to filter out promiscuous hits. Quinn et al. A chemiluminescence-based method for identification of histone lysine methyltransferase inhibitors. Mol Biosyst 6(5): 782-8. 2010. PMID: 20567762 [2] Baell,Holloway. New substructure filters for removal of pan assay interference compounds (PAINS) from screening libraries and for their exclusion in bioassays. J Med Chem. 53(7):2719-40. 2010. PMID: 20131845 NIH Molecular Libraries Probe Production Network [MLPCN] NIH Chemical Genomics Center [NCGC] Structural Genomics Consortium (SGC) NIH Grant: 5U54 MH084681-02
To each well of a 1,536w plate, 2ul of HMT enzyme (final 20nM) were added, using a nanoliter dispenser. The G9a- and GLP-inhibitor BIX-01294 (CID: 25150857) are used as an intraplate control, with a 16-point titration in duplicate. A Kalypsys pin-tool transferred 23nl of library compound solution in DMSO to each well. Following a 15 min incubation of enzyme with compounds at room temperature, 1ul mixture of b-H3K9 peptide substrate (final 500nM) and SAM cofactor (final 20uM) were added. Reactions were allowed to proceed at room temperature for 2 hours. Methylated b-H3K9 peptide product was detected with 0.5 ug/mL rabbit polyclonal anti-monomethyl histone H3K9 antibody (Abcam Inc., Cambridge, MA) and 20 ug/mL each streptavidin-coated donor and anti-rabbit IgG acceptor AlphaScreen beads. Antibody and beads were added in a 1ul dispense, for a final volume of 4ul, and plates were incubated, protected from the light, for 10 min at room temperature. Microplates were then read on an EnVision multilabel plate reader using the 1,536 plate HTS AlphaScreen aperture (excitation time 80 ms, measurement time 240 ms).
Potency is read from the fitted curve at half-maximal effect.

Row | SMILES | Potency | activity, negative = inhibition
1 | CCOc1cc(N2CCOCC2)c(OCC)cc1NC(=O)c1ccc(C)s1 | 44.7 µM (active) | 
2 | N#C/C(=C/c1ccc(-c2ccccc2[N+](=O)[O-])o1)C(=O)NCCN1CCCCC1 |  | 16.8% [at 12.7 µM]
3 | CCCCNc1ccc(-c2nc(-c3ccncc3)no2)cc1[N+](=O)[O-] | inactive | 
4 | COc1ccc(NC(=O)CSc2nccn2C2CCCC2)cc1OC | inactive | 
5 | Cc1csc(NC(=O)C2CCN(S(=O)(=O)c3ccccc3)CC2)n1 | inactive | 
6 | CCOC(=O)c1c(C)[nH]c(C)c1S(=O)(=O)N(C)CC(=O)N1CCN(c2ccccc2)CC1 | inactive | 
7 | CCCCOc1ccc(Cl)cc1CSc1nncn1N | 7.08 µM (active) | 
8 | O=C(Nc1ccc(F)c([N+](=O)[O-])c1)C1CC(=O)N(Cc2ccccc2)C1 (centres undefined) | inactive | 
9 | COCCn1c(SC(C)C(=O)NC2CC2)nnc1-c1cccc(C)c1 (centres undefined) | 28.2 µM (active) | 
10 | C/C(CC1CC(C)(C)OC1=O)=N/Nc1nc(-c2ccccc2)cs1 (centres undefined) | 3.16 µM (active) | 
11 | Cc1ccc(OCCSc2nc(C)c(Cc3ccccc3)c(=O)[nH]2)cc1 | inactive | 
12 | COc1ccc(CCn2nnnc2C(c2ccccc2)N2CCN(C)CC2)cc1OC (centres undefined) | 70.8 µM (active) | 
13 | S=C(Cc1ccc(Cl)cc1)N1CCOCC1 | 14.1 µM (active) | 
14 | Cc1ccc(C)c(NC(=O)CN(C)C(=O)c2ccc3ncsc3c2)c1 | inactive | 
15 | O=C(c1ccc(F)cc1)N1CCCC(c2nc(-c3cccs3)no2)C1 (centres undefined) | inactive | 
16 | CC(NC(=O)CN(C)S(=O)(=O)c1ccc(F)cc1)C1CC2CCC1C2 (centres undefined) |  | 11.8% [at 12.7 µM]
17 | Cc1nnc(NC(=O)c2ccc3nccnc3c2)s1 | 50.1 µM (active) | 
18 | COc1ccc(CCN=C2SCC(=O)N2Cc2ccccc2)cc1OC | inactive | 
19 | CCOC(=O)c1ccccc1NC(=O)c1nn(-c2ccc(OC)c(Cl)c2)c(=O)c2c1c1ccccc1n2C | inactive | 
20 | O=C(Nc1ccc(F)cc1F)N1CCCN(CCOc2ccccc2)CC1 |  | -4.35% [at 102 µM]
21 | Cc1ccc(NN=C2C(=O)OC(C)(C)OC2=O)c(C)c1 | inactive | 
22 | Cn1nnnc1SCCCNCc1ccc(Cl)cc1 | inactive | 
23 | Cc1cc(NS(=O)(=O)c2ccc3oc(=O)c4ncn(C)c4c3c2)ccc1Br | inactive | 
24 | O=C(NN1C(=O)C2C3C=CC(C3)C2C1=O)c1ccco1 (centres undefined) | 12.6 µM (active) | 
25 | Cc1ccc(-n2c3nc(=O)[nH]c(=O)c-3cc3c(Cl)cccc32)cc1 | inactive | 

Row | SMILES | Potency | activity, negative = inhibition
26 | CC(C)c1cc(C(=O)N/N=C/C(Br)=C/c2ccccc2)n[nH]1 | inactive | 
27 | CCc1ccc(CNC(=O)c2cc3c(=O)n(CC)c4ccccc4c3s2)cc1 | inactive | 
28 | Cc1ccc(C(=O)Nc2c(C(=O)NC(C)(C)C)oc3ccccc23)cc1 | inactive | 
29 | O=Cc1cn(Cc2ccccc2)nc1-c1cccnc1 |  | -15.5% [at 102 µM]
30 | CCOC(=O)c1ccc(NC(=O)c2c(NCc3cccc(OC)c3)sc3c2CCC3)cc1 | 7.94 µM (active) | 
31 | Brc1ccccc1/C=N/Nc1nc2ccccc2o1 | inactive | 
32 | Cc1cccc(C(=O)Nc2ccc(-c3nc4ccccc4s3)c(C)c2)c1 | inactive | 
33 | O=C(Cc1ccccc1)N1CCN(S(=O)(=O)c2ccc([N+](=O)[O-])cc2)CC1 |  | 0.141% [at 102 µM]
34 | Oc1ccc(C2Nc3cccc4cccc(c34)N2)cc1 | 25.1 µM (active) | 
35 | Cc1ccc(C)c(OCCC(=O)OCC(=O)c2ccc3c(c2)NC(=O)CO3)c1 |  | 6.89% [at 12.7 µM]
36 | CC(C)(C)c1cc(=O)n2c(nc3ccccc32)[nH]1 | inactive | 
37 | CCOCCCNc1nc(-c2ccccc2)nc2ccccc12 |  | 14.1% [at 102 µM]
38 | COc1ccc2oc(=O)cc(CN3CCOCC3)c2c1 |  | 20.4% [at 0.501 µM]
39 | Cc1cc(C)n(S(=O)(=O)c2cccc([N+](=O)[O-])c2)n1 | inactive | 
40 | COc1ccccc1N1CCN(CC(=O)NC(=O)NCc2ccco2)CC1 | inactive | 
41 | CCOc1ccc(NC(=O)COc2ccc(C(=O)N3CCC(C(N)=O)CC3)cc2OC)cc1 |  | 4.45% [at 0.501 µM]
42 | CCc1ccc(Nc2nn3c(=O)c4cc5c(cc4nc3s2)OCO5)cc1 | inactive | 
43 | Cc1ccn2c(=O)nc(SCC(=O)NCc3ccc(F)cc3)nc2c1 |  | -25% [at 102 µM]
44 | COc1cccc(/C=C2\SC(=N)N(c3ccc(F)cc3)C2=O)c1 | inactive | 
45 | CC(=O)C[C@@H](O)CC(=O)[C@H]1OC(=O)CCCCCCc2ccccc21 |  | 7.19% [at 0.501 µM]
46 | COc1ccc(C2c3c(oc4ccccc4c3=O)C(=O)N2Cc2ccc3c(c2)OCO3)cc1 (centres undefined) | inactive | 
47 | Cc1cc(OCC(=O)N2CCN(c3ncccn3)CC2)ccc1Cl |  | 24.5% [at 102 µM]
48 | O=C(CCCN1CCc2[nH]c3ccc(F)cc3c2C1)c1ccc(F)cc1 | 50.1 µM (active) | 
49 | Cc1onc(-c2c(F)cccc2Cl)c1C(=O)N(C)CC(=O)Nc1cccc(F)c1 |  | -18.5% [at 102 µM]
